Only a selection was taken, and hits are over-represented in it overall.
FECH inh: inhibitors of human ferrochelatase; P22830; purified FECH, Ni-mesoporphyrin absorbance 550 nm; calls only at 10 µM (by protocol); 20,000 tested, 3.3% active; AID 1671448;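 active means enzyme reaction rate more than 3 SD below the solvent-only control wells on the same plate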;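 further: lower slope than DMSO wells means FECH inhibition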
Target sequence (P22830 whole entry, looked up): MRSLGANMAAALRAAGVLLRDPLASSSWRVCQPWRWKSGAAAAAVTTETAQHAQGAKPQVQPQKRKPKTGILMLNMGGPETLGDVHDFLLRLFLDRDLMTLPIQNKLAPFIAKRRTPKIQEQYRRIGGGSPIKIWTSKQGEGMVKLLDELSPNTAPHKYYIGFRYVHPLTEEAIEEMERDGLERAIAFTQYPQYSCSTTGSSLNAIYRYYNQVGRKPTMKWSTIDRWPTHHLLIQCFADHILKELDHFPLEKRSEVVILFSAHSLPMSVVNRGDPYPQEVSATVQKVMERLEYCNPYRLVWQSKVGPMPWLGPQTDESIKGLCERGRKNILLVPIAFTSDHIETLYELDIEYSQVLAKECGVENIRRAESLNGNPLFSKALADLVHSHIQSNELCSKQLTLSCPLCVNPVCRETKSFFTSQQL
* hit, by the source's call; i = inactive; + = active, no number.

SMILES	FECH inh
Cc1cccc(-c2nc3nc(CN4CCCCC4C)cc(=O)n3[nH]2)c1 (stereo not given)	+
CSc1ccc2cc(CN(C)Cc3ccncc3C)c(=O)[nH]c2c1	i
Cc1ccc(NC(=O)CN2CCN(Cc3ccc(F)cc3)S2(=O)=O)c(C)c1	i
O=c1cc(CN2CCCC2)nc2nc(NCc3ccc(Cl)cc3)[nH]n12	i
Cc1cccc(SCc2cc(=O)n3oc(C)cc3n2)c1	i
Cc1cc(C)n2nc(CN(c3ccc(Cl)cc3)S(=O)(=O)c3ccccc3)nc2n1	+
Cc1ccc(NC(=O)CN2CCCN(Cc3cccc(C)c3)S2(=O)=O)cc1	+
Cc1ccc(N(Cc2nc3nc(C)cc(C)n3n2)S(=O)(=O)c2ccccc2)cc1	+
Cc1cccc(NC(=O)CN2CCN(Cc3ccc(F)cc3)S2(=O)=O)c1	i
CCCc1nc2nc[nH]n2c(=O)c1NC(=O)Nc1ccc(Br)c(C)c1	+
Cc1ccc(CN2CCCN(CC(=O)Nc3ccc(C)cc3C)S2(=O)=O)cc1	i
Cc1n[nH]c(C)c1CNC(=O)C(C)N(c1ccccc1)S(C)(=O)=O (stereo not given)	i
Cc1cc(Nc2ccc(OC(=O)c3ccco3)cc2)n2nc(-c3cccnc3)nc2n1	+
COc1ccc(S(=O)(=O)NCCn2c(-c3ccccc3)nc3cccnc32)cc1Cl	i
Cc1ccc(S(=O)(=O)N(Cc2nc3nc(C)cc(C)n3n2)c2ccccc2)cc1	i
C=C(C)COc1ccccc1C(=O)N[C@H]1C[C@H]2C(=O)NCC(=O)N2C1	i
CC(C)c1cc(C(=O)N2CCC(Cc3cccc(C(N)=O)c3)C2)on1 (stereo not given)	i
O=C(CN1c2ccc(Br)cc2-c2ccccc2S1(=O)=O)NCc1cccnc1	+
CCc1cc(Sc2ccc(NC(=O)Nc3ccccc3F)cc2)n2ncnc2n1	i
CCCc1cc(Sc2ccc(NC(=O)Nc3cccc(Cl)c3)cc2)n2ncnc2n1	i
O=C(CN1CCC(n2nccc2NC(=O)C2CC2)CC1)NCC1CCCO1 (stereo not given)	i
Cc1ccc(S(=O)(=O)NCc2nc3cccnc3n2CC(C)C)cc1Cl	i
CN1C(=O)c2ccccc2Sc2cc(-c3noc(COc4ccc(F)cc4)n3)ccc21	i
CCc1cc(Sc2ccccc2NC(=O)c2ccc(F)cc2)n2ncnc2n1	i
O=C(CN1CCN(Cc2ccc(F)cc2Cl)S1(=O)=O)Nc1ccc(Br)cc1	i
SMILES	FECH inh
Cc1ccc(C2=CC(c3ccc(F)cc3)n3nc(NS(=O)(=O)c4ccccc4)nc3N2)cc1 (stereo not given)	i
COC(=O)c1cc2n(n1)CCN(C(=O)c1cc3c(nc1OC)CCC3)C2	i
CC(C)(C)c1ncc2c(n1)CN(C(=O)Cn1nc3ccccc3n1)C2	i
O=c1cc(CNc2ccccc2Cl)nc2nc(NCc3ccccc3)[nH]n12	+
CCn1ccnc1CN1CCC(CNC(=O)c2ncccc2C)C1 (stereo not given)	i
CCOc1ccc(N(Cc2nc3nc(C)cc(C)n3n2)C(=O)c2ccc(OC)cc2)cc1	i
O=C(CCC(=O)N1CCc2cc(S(=O)(=O)NC3CC3)ccc21)N1CCOCC1	i
COc1ccc(OC)c(Nc2nc(NCc3ccccc3Cl)nc3c2cnn3-c2ccccc2)c1	+
CCCc1cc(=O)n2[nH]c(CNc3cccc(C)c3C)nc2n1	+
COc1ccccc1-c1nc(Cn2c(=O)c3cnc(-c4ccc(C)cc4)nc3n(C)c2=O)c(C)o1	+
COc1ccccc1NC(=O)CN1CCCN(Cc2ccc(Cl)cc2)S1(=O)=O	i
CN(Cc1cn[nH]c1-c1ccc(F)cc1)C(=O)Cc1ccccc1O	i
COc1ccc(C(=O)Nc2cccc(OCc3cc(=O)n4ccc(C)cc4n3)c2)cc1	i
CCOc1ccc(S(=O)(=O)NCc2nc3cccnc3n2Cc2ccccc2OC)cc1	i
C#CCN(CC=C)C(=O)CSc1nnc(C)s1	i
Cc1nccn1CCCC(=O)N1CCc2c(nc(N(C)C)[nH]c2=O)C1	i
Cc1nc2c(c(=O)n1C)CCN(C(=O)C[C@@H]1C[C@@H]3C=C[C@H]1C3)CC2	i
COc1ccc(C(=O)Nc2ccc(C)c(OCc3cc(=O)n4cccc(C)c4n3)c2)cc1	i
Cc1cnc(C)c(-c2ccccc2C(=O)N(C(C)C)C(C)C)n1	i
O=C(CN1CCOc2ccccc2C1)N1CCCC1Cn1cccn1 (stereo not given)	i
Cc1cc(N2CCN(C(=O)c3scc4c3CCCC4)CC2)nc(N)n1	i
CCc1cccc(C)c1NC(=O)c1nc2ccccc2n(C)c1=O	i
Cc1cccc(NCc2cc(=O)n3[nH]c(NCc4ccccc4Cl)nc3n2)c1C	i
CC(C)n1cnc2nc(CSc3ccccc3NC(=O)COc3ccc(F)cc3)cc(=O)n21	i
Cc1ccc(S(=O)(=O)NCc2nc3cccnc3n2C2CCCC2)c(C)c1	i
CCCc1c(C)nc2ncnn2c1Sc1ccccc1NC(=O)c1ccc(Cl)cc1	i
COc1ccc(Nc2nc(N(C)C)nc3c2cnn3-c2ccccc2)cc1	+
O=C(Nc1nc2c(s1)CCCC2)c1cccc(CN2CC[C@H](O)C2)c1	i

From PubChem BioAssay
